According to PubChem BioAssay (Tox21):
Values without a mark were called inactive. The call rests on the fitted dose curve; in most records, active means well fitted activation curve with a large enough effect in the repeat runs; inconclusive means weak or mixed curves; inactive means flat fitted curve, though single readings scatter.

test: A CellTox Green Cytotoxicity Assay to monitor cytotoxicity in HepG2 cells - 0 hour (AID 1224882); settings: CellTox Green fluorescence; series mostly up to 76.8 µM; cytotoxicity: at the top concentration; further: nearly all actives have a fitted effect of over 35% in size
From the text: National Center for Advancing Translational Sciences [NCATS]
NIH Chemical Genomics Center [NCGC]
U.S. Environmental Protection Agency [EPA]
National Institutes of Environmental Health Sciences [NIEHS]
National Toxicology Program [NTP]
Cell-based models are critical for drug discovery. Determining the natural cytotoxic effects resulting from test compounds is an essential research activity. A CellTox Green Cytotoxicity Assay to monitor cytotoxicity in real time of continues cell culture during 40 hours of the compound treatment was used to screen Tox21 10K library compounds in HepG2 cells. CellTox Green Cytotoxicity Assay is a nonlytic, homogeneous, biofluorescent method to measure cytotoxicity in cell culture after experimental manipulation. The assay system uses a proprietary asymmetric cyanine dye that is excluded from viable cells but preferentially stains the dead cell's DNA. […] Viable cells produce no appreciable increases in fluorescence. Therefore, the fluorescence signal produced by the binding interaction with dead cell DNA is proportional to cytotoxicity.
The mixture of HepG2 cell suspension and reagents were dispensed at 600cells/6 ul/well in 1536-well tissue culture treated black solid bottom plates using a Multidrop dispenser. After the assay plates were incubated at a 37 C/5% CO2 incubator for 5 hours, 23 nL of compounds dissolved in DMSO, positive and negative controls was transferred to the assay plate by a pintool work station. The plates were incubated at 37 C for 40 hours. The fluorescence intensity were measured at 0h, 8h, 16h, 24h, 32h and 40h time points using ViewLux plate reader during compound treatment.
On the % scale 0 is the no-effect control and ±100 the full control effect.

Compared with `Cc1nc(C)nc(N2C[C@@H](C)N(c3ccnc([C@@H](C)O)n3)[C@@H](C)C2)n1`, `Cc1ccccc1N1CCN(CCc2nnc3n2CCCC3)CC1` is higher in “cytotoxicity” value: 1.68% [at 35.3 µM] for the first, 2.09% [at 35.3 µM] for the second.

First: Cc1nc([N+](=O)[O-])cn1-c1ccc([N+](=O)[O-])cc1
Second: Nc1ccc(S(=O)(=O)NC(=O)c2ccccc2)cc1
The “cytotoxicity” value of the first is lower: 3.47% [at 35.3 µM] for the first, 4.13% [at 35.3 µM] for the second.

Compared with `O=C(O)C(=O)Nc1cccc(-c2nn[nH]n2)c1`, `Nc1ccc(C(=O)OCC(O)CO)cc1` (stereo not given) is higher in “cytotoxicity” value: -2.3% [at 35.3 µM] for the first, 0.674% [at 35.3 µM] for the second.

First: Cc1nc2n(c(=O)c1CCN1CCC(C(=O)c3ccc(F)cc3)CC1)CCS2
Second: CC(=O)c1ccc(OCC(=O)N2CCCCC2)cc1
The “cytotoxicity” value of the first is lower: -3.29% [at 35.3 µM] for the first, 1.63% [at 35.3 µM] for the second.

First: O=C1CC[C@H](C(=O)N2CCCCC2)N1
Second: CC(=O)OCC(=O)[C@@]1(O)[C@H](OC(C)=O)C[C@H]2[C@@H]3CCC4=CC(=O)C=C[C@]4(C)[C@@]3(F)[C@@H](O)C[C@@]21C
The “cytotoxicity” value of the first is higher: 3.35% [at 35.3 µM] for the first, 2.21% [at 35.3 µM] for the second.

Compared with `O=C(CN1CCN(Cc2ccc3c(c2)OCO3)CC1)N1c2ccccc2Sc2ccccc21`, `CN[C@@H]1[C@@H](O)[C@@H](O[C@@H]2[C@H](O)[C@H](O[C@H]3OC(CN)=CC[C@H]3N)[C@@H](N)C[C@H]2N)OCC1(C)O` (stereo not given in full) is lower in “cytotoxicity” value: 4.42% [at 35.3 µM] for the first, -1.23% [at 35.3 µM] for the second.

First: C=CCOC(=O)c1ccc(C(=O)OCC=C)c(C(=O)OCC=C)c1
Second: O=C(O)c1ccccc1C(=O)OCc1ccccc1
The “cytotoxicity” value of the first is higher: 0.83% for the first, -5.03% for the second.

Going from `COC(=O)CCC(=O)O` to `CCCCOC(=O)C(C)OC(=O)CCC` (stereo not given), the “cytotoxicity” value falls from 1.83% to -5.11%.

Going from `NC(=O)NNC(N)=O` to `CC(C)COC(=O)CC(C(=O)OCC(C)C)S(=O)(=O)O` (stereo not given), the “cytotoxicity” value rises from -5.38% to 0.262%.

Going from `C[N+](C)(C)CC(O)CCl` (stereo not given) to `CC(C)CCO`, the “cytotoxicity” value rises from -14.3% to 9.44%.

First: CCC(=O)OCCC(C)CCC=C(C)C (stereo not given)
Second: CC(C)COC(=O)COc1ccc(Cl)cc1Cl
The “cytotoxicity” value of the first is lower: -13.5% for the first, 6.4% for the second.

Compared with `COC(OC)C(C)c1ccccc1` (stereo not given), `CC(C)COC(=O)/C=C/c1ccccc1` is higher in “cytotoxicity” value: -1.62% for the first, 1.06% for the second.

Compared with `O=S(=O)(O)CCO`, `O=S(=O)(O)c1cc(O)ccc1O` is higher in “cytotoxicity” value: -3.81% for the first, 3.01% for the second.

Compared with `O=C1NC2NC(=O)NC2N1` (stereo not given), `Nc1ccnc(=O)[nH]1` is lower in “cytotoxicity” value: -2.46% for the first, -4.2% for the second.

Going from `CC(=O)OC(C)(C)Cc1ccccc1` to `CC(C)c1ccccc1O`, the “cytotoxicity” value rises from -0.514% to -0.243%.

First: CC1=NN(c2ccc(S(=O)(=O)O)cc2)C(=O)C1N=Nc1ccccc1 (stereo not given)
Second: Cc1ccccc1OCC1CO1 (stereo not given)
The “cytotoxicity” value of the first is higher: 14.5% for the first, 0.998% for the second.

Going from `N#CCCOCCOCCC#N` to `OCCCCCCCl`, the “cytotoxicity” value rises from 0.326% to 1.58%.

Going from `CCN(CCO)c1cccc(C)c1` to `CCCCCC1CCCC(=O)O1` (stereo not given), the “cytotoxicity” value rises from -7% to 2.29%.

First: CO[Si](CCCS)(OC)OC
Second: CCCCCCCC[Si](OCC)(OCC)OCC
The “cytotoxicity” value of the first is lower: 0.448% for the first, 0.67% for the second.

First: O=S1(=O)CCCC1
Second: CCC(C)(C)C1CCC(=O)CC1
The “cytotoxicity” value of the first is lower: -0.765% for the first, 0.384% for the second.
